“And” between values parts separate entries of the source, which are not always exact repeats. Equal entries are not always repeated. Inconclusive results are not listed. Entries that show only a call come without a potency. The source holds several records for some structures; these can differ, active in one and inactive in another. The source made the active and inactive calls. Unless noted, the call rests on the fitted dose curve; in most records, active means well fitted curve in the direction sought with a large enough effect in the repeat runs; inconclusive means weak or mixed curves; inactive means no such curve, though single readings can be large; an effect the other way counts as inactive or inconclusive.
Experiments:
[1] = molecular target: Estrogen receptor beta (Homo sapiens) (UniProt Q92731); test: qHTS assay to identify small molecule antagonists of the estrogen receptor beta (ER-beta) signaling pathway (AID 1259378; active means well fitted inhibition curve with a large enough effect in the signal ratio in the repeat runs, not every such curve was filed as active; the % refers to the signal ratio; further: potency means the concentration at half of the fitted maximal effect)
Estrogen receptor beta (Homo sapiens), sequence (Q92731 whole entry, looked up): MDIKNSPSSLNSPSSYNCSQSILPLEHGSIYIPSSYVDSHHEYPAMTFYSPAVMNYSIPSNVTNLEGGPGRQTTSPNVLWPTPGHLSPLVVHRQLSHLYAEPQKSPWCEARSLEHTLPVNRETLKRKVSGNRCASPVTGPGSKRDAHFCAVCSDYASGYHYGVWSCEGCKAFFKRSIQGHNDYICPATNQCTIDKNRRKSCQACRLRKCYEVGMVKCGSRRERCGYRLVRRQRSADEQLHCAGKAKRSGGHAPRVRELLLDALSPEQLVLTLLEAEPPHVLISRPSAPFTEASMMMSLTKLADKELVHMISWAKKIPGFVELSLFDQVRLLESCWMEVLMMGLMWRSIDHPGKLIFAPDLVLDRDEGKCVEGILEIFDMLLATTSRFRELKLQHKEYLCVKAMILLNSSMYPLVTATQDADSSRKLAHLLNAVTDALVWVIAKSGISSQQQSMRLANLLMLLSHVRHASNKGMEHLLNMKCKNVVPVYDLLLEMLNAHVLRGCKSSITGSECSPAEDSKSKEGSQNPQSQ
Procedure, shortened: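 ER-beta-UAS-bla HEK293T cells in 2% charcoal-stripped FBS medium treated with compound plus 1nM final 17-beta-estradiol for 16 hr at 37C. Beta-lactamase reporter read by FRET substrate fluorescence after 2 hours at room temperature.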

[2] = qHTS assay to identify small molecule agonists of the androgen receptor (AR) signaling pathway in the presence of an antagonist - cell viability counter screen (AID 1259379); further: nearly all actives have a fitted effect of over 25% in size; further: potency means the concentration at half of the fitted maximal effect
Procedure, shortened: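 Cytotoxicity is assessed by CellTiter-Fluor in MDA-kb2 cells carrying an MMTV-driven luciferase reporter. Cells receive 3.0uM nilutamide plus compounds at 15 concentrations and incubate 16 hr at 37C without CO2 before fluorescence reading.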

[3] = qHTS assay to identify small molecule agonists of the estrogen receptor beta (ER-beta) signaling pathway - cell viability counter screen (AID 1259380); further: nearly all actives have a fitted effect of over 30% in size; further: potency means the concentration at half of the fitted maximal effect
Procedure, shortened: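 Cytotoxicity is measured in parallel with the reporter screen: after 16 hr compound exposure at 37C and a 2 hr LiveBLAzer step, CellTiter-Glo is added to the same ER-beta-UAS-bla HEK293T wells and luminescence read after 30 min.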

[4] = molecular target: Estrogen receptor (Homo sapiens) (UniProt P03372); test: qHTS assay to identify small molecule agonists of the estrogen receptor alpha (ER-alpha) signaling pathway in the presence of an antagonist (AID 1259383; calls by dose curve; further: nearly all actives have a fitted effect of over 15% in size; further: potency means the concentration at half of the fitted maximal effect; on activation: top concentration of the series differs between compounds)
Estrogen receptor (Homo sapiens), sequence (P03372 whole entry, looked up): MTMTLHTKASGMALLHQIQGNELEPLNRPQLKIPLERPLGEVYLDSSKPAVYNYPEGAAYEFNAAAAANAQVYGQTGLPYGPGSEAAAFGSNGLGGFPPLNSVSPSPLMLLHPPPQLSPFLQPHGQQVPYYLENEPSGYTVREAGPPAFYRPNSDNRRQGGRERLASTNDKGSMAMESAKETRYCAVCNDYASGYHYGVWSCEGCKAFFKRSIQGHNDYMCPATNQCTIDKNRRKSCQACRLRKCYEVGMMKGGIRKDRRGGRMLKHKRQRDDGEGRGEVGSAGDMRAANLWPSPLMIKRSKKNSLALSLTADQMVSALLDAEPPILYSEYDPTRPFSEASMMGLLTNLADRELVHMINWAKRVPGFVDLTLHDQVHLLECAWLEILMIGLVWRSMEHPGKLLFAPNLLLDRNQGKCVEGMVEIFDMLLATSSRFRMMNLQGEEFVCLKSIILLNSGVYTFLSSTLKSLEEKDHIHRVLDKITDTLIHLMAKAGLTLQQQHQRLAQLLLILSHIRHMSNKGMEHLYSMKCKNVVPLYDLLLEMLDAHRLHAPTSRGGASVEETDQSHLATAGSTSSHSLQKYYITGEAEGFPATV
Procedure, shortened: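 Agonist-mode confirmation in the presence of the ER antagonist ICI-182,780 at 10.0nM final. Breast-derived VM7Luc4E2 reporter cells were exposed to compounds for 22hr, and ERE-driven luciferase was quantified by luminescence.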

[5] = qHTS assay to identify small molecule agonists or antagonists of the thyroid stimulating hormone receptor (TSHR) signaling pathway - wild type cell line counter screen (AID 1259384; calls by dose curve)
Procedure, shortened: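 Wild-type Hek293 cells, 800/well, 18 h at 37C, then compound with Ro20-1724 for 30 min RT. cAMP by HTRF (cAMP-d2/anti-cAMP cryptate), 1 h RT, fluorescence read. 15 concentrations, triplicates.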

[6] = molecular target: Thyrotropin receptor (Homo sapiens) (UniProt P16473); test: qHTS assay to identify small molecule antagonists of the thyroid stimulating hormone receptor (TSHR) signaling pathway (AID 1259385; calls by dose curve; further: nearly all actives have a fitted effect of over 20% in size; further: potency means the concentration at half of the fitted maximal effect)
Thyrotropin receptor (Homo sapiens), sequence (P16473 whole entry, looked up): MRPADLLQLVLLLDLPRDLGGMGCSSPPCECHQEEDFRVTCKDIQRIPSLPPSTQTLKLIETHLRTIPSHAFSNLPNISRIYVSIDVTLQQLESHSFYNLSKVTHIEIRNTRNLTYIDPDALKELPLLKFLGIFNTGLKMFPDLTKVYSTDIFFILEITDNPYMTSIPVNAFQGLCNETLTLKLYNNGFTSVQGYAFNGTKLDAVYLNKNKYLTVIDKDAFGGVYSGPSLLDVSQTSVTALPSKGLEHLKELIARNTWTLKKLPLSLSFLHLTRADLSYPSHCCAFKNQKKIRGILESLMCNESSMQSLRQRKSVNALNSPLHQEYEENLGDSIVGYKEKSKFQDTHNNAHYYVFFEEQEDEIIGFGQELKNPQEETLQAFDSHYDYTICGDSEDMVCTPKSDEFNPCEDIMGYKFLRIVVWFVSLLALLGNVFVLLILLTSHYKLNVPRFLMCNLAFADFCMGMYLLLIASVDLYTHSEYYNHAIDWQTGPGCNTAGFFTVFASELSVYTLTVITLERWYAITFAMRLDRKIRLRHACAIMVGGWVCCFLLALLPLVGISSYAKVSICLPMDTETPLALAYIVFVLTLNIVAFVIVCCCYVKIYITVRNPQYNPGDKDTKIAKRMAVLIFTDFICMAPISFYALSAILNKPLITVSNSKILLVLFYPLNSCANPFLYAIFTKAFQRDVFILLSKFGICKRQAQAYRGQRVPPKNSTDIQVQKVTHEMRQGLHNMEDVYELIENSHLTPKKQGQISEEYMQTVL
Procedure, shortened: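 TSHR-HEK293 cells (800/well) plated 18 h, then compounds with Ro20-1724 and TSH at 1.5 ng/mL final, 30 min at room temperature. cAMP quantified by HTRF (cAMP-d2/anti-cAMP-cryptate, 1 h); 15 concentrations in triplicate.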

[7] = qHTS assay to identify small molecule agonists of the progesterone receptor (PR) signaling pathway - cell viability counter screen (AID 1346799; calls by dose curve; further: nearly all actives have a fitted effect of over 45% in size; further: potency means the concentration at half of the fitted maximal effect)
Procedure, shortened: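 Using the same plates as the PR reporter screen, HEK293T PR-UAS-bla cells received compounds for 16 hr at 37C and were then lysed with CellTiter-Glo; luminescence was read 30 min later at room temperature.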

[8] = qHTS assay to identify small molecule antagonists of the TGF-beta/Smad signaling pathway - cell viability counter screen (AID 1346824); further: nearly all actives have a fitted effect of over 50% in size; further: potency means the concentration at half of the fitted maximal effect
Procedure, shortened: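 SBE-bla HEK 293T cells, incubated overnight, then compound plus 0.25 ng/mL TGF-beta1 (stock added) for 5 hr at 37 C. Viability was read in the same wells by CellTiter-Glo luminescence after 30 min at room temperature.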

[9] = qHTS assay to identify small molecule agonists of the TGF-beta/Smad signaling pathway (AID 1346859; active means well fitted activation curve with a large enough effect in the signal ratio in the repeat runs, not every such curve was filed as active; the % refers to the signal ratio; further: series mostly up to about 77 µM)
Procedure, shortened: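 Beta-lactamase reporter activity downstream of Smad binding elements was measured in stably transfected HEK 293T cells; compounds were incubated for 5 hr, substrate for 2 hr at room temperature.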

[10] = molecular target: Thyrotropin-releasing hormone receptor (Homo sapiens) (UniProt P34981); test: qHTS assay to identify small molecule antagonists of the thyrotropin-releasing hormone receptor (TRHR) signaling pathway (AID 1346877; active means well fitted inhibition curve with a large enough effect in the repeat runs, not every such curve was filed as active; further: series mostly up to about 51 µM)
Thyrotropin-releasing hormone receptor (Homo sapiens), sequence (P34981 whole entry, looked up): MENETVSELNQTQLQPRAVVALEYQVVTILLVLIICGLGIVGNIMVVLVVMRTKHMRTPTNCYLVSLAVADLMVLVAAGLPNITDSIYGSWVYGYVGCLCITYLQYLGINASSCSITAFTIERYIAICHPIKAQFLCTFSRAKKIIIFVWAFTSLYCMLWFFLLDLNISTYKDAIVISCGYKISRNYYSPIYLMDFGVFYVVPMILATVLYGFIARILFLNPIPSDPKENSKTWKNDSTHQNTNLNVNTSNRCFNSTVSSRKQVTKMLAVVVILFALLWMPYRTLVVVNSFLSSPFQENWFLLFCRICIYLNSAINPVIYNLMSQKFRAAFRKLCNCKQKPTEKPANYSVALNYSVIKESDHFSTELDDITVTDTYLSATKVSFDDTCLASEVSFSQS
Procedure, shortened: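 Antagonism is measured as suppression of the calcium response to 1 nM TRH in TRHR-HEK293 cells that have been dye-loaded for 2 h at 37 °C after overnight plating. Each compound is tested at 15 concentrations in triplicate.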

[11] = molecular target: Thyrotropin-releasing hormone receptor (Homo sapiens) (UniProt P34981); test: qHTS assay to identify small molecule agonists of the thyrotropin-releasing hormone receptor (TRHR) signaling pathway (AID 1346891; calls by dose curve;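 further: HEK293 cells expressing TRHR with calcium dye readout; series mostly up to about 58 µM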)
Procedure, shortened: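 Overnight-plated (18 h, 37 °C, 5% CO2) TRHR-Hek293 cells; 2 h calcium dye at 37 °C; compound in DMSO; 3-min kinetic fluorescence read.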

[12] = Human pregnane X receptor (PXR) small molecule agonists, qHTS cell viability counter screen (AID 1346977); further: nearly all actives have a fitted effect of over 50% in size; further: potency means the concentration at half of the fitted maximal effect
Procedure, shortened: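 After a 5hr pre-incubation, PXR-Luc HepG2 cells received compounds plus positive control in DMSO and were kept 24hr at 37C. Cell viability was quantified by fluorescence from CellTiter-Fluor added for the final hour.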

[13] = Caspase-3/7 induction in HepG2 cells by small molecules, qHTS assay (AID 1346978); further: nearly all actives have a fitted effect of over 15% in size
Procedure, shortened: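 Wild-type HepG2 cells, 2,000/well, settled 5 hr at 37 C and 5% CO2, then compound-treated for 17 hr; caspase-3/7 activity read by luminescent Caspase-Glo 3/7 after 30 min at room temperature.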

[14] = qHTS assay to identify small molecule antagonists of the estrogen receptor beta (ER-beta) signaling pathway - cell viability counter screen (AID 1259382); further: series mostly up to about 92 µM; nearly all actives have a fitted effect of over 55% in size
Procedure, shortened: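 Cytotoxicity counter screen multiplexed with the beta-lactamase antagonist assay: GripTite HEK293T ER-beta-bla cells were treated 16 hr with test chemicals in the presence of 1nM 17-beta-estradiol, and viability was measured by CellTiter-Glo.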

[15] = qHTS assay to identify small molecule agonists of the estrogen receptor alpha (ER-alpha) signaling pathway in the presence of an antagonist - cell viability counter screen (AID 1259386);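 further: cells exposed to compounds for 22 h at 37 °C before the viability read; nearly all actives have a fitted effect of over 30% in size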; further: potency means the concentration at half of the fitted maximal effect
Procedure, shortened: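 Cytotoxicity was measured in parallel with the ERE-luciferase agonist screen, in the same wells. The cells were VM7Luc4E2, which endogenously express ER-alpha, and treatment was with compounds plus 10.0nM ICI-182,780 for 22hr.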

[16] = molecular target: Progesterone receptor (Homo sapiens) (UniProt P06401); test: qHTS assay to identify small molecule agonists of the progesterone receptor (PR) signaling pathway (AID 1346784; calls by dose curve; further: nearly all actives have a fitted effect of over 30% in size)
Progesterone receptor (Homo sapiens), sequence (P06401 whole entry, looked up): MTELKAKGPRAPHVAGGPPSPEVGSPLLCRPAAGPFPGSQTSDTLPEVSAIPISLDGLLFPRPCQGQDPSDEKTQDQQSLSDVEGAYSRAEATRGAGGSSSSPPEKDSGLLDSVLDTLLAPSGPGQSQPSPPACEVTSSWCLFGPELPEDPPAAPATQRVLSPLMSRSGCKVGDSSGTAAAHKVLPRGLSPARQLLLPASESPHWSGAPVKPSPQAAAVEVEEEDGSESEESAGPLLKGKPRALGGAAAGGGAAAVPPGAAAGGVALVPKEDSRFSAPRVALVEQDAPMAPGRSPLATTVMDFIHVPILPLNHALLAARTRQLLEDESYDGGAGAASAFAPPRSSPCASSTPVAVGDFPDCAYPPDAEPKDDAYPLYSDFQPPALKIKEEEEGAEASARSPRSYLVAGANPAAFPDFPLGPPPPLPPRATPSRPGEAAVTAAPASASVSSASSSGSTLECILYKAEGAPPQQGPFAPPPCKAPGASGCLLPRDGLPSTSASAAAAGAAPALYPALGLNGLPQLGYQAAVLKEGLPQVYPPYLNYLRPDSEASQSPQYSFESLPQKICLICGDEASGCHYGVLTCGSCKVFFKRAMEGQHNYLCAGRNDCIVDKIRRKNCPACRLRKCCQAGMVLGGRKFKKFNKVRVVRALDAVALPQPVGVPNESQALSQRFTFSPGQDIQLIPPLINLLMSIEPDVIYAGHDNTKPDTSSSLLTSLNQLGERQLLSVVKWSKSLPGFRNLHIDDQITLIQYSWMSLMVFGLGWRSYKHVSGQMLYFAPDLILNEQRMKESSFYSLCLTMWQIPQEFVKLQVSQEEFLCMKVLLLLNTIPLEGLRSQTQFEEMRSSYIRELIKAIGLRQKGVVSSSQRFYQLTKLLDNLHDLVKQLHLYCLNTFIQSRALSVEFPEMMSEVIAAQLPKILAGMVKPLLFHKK
Procedure, shortened: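 Seed PR-UAS-bla HEK 293T cells (2% charcoal-stripped FBS), incubate 6 hr at 37C; add compounds in DMSO, 16 hr at 37C; add LiveBLAzer B/G substrate, 2 hr RT; read fluorescence intensity.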

[17] = molecular target: Progesterone receptor (Homo sapiens) (UniProt P06401); test: qHTS assay to identify small molecule antagonists of the progesterone receptor (PR) signaling pathway (AID 1346795; active means well fitted inhibition curve with a large enough effect in the signal ratio in the repeat runs, not every such curve was filed as active; the % refers to the signal ratio; further: potency means the concentration at half of the fitted maximal effect)
Procedure, shortened: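 Screening used a GripTite HEK293T line with PR-responsive UAS-beta-lactamase. Cells were challenged with compound in the presence of 1 nM R5020 final for 16 hr at 37C; B/G FRET substrate, 2 hr room temperature, fluorescence.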

[18] = qHTS assay to identify small molecule agonists of the TGF-beta/Smad signaling pathway - cell viability counter screen (AID 1346829); further: nearly all actives have a fitted effect of over 45% in size; further: potency means the concentration at half of the fitted maximal effect
Procedure, shortened: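 Tox21 qHTS format: SBE-bla HEK 293T cells treated with DMSO-dissolved compounds for 5 hr; CellTiter-Glo luminescence after 30 min at room temperature.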

[19] = qHTS assay to identify small molecule antagonists of the progesterone receptor (PR) signaling pathway - cell viability counter screen (AID 1346798); further: nearly all actives have a fitted effect of over 50% in size; further: potency means the concentration at half of the fitted maximal effect
Procedure, shortened: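 Measures cytotoxicity in parallel with the PR antagonist reporter read: HEK293T PR-UAS-bla cells get compound and R5020 for 16 hr, and remaining viable cells are quantified by CellTiter-Glo luminescence.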

CCc1nn(C)c(C(=O)NCc2ccc(C(C)(C)C)cc2)c1Cl
Potency [1]: 24.3 µM (active) | Potency [2]: 306 nM (active) | Potency [3]: 54.5 µM (active) | Potency [4]: inactive | outcome [5]: inactive | Potency [6]: 61.1 µM (active) | Potency [7]: 54.5 µM (active) | Potency [8]: 0.389 µM (active) | outcome [9]: inactive | Potency [10]: inactive | Potency [11]: inactive | Potency [12]: 10.9 µM (active) | Potency [13]: inactive

O=[N+]([O-])c1ccc(Oc2ccc(C(F)(F)F)cc2[N+](=O)[O-])cc1
Potency [1]: inactive | Potency [2]: inactive | Potency [3]: inactive | Potency [14]: inactive | Potency [4]: inactive | outcome [5]: inactive | Potency [15]: inactive | Potency [16]: inactive | Potency [17]: 7.7 µM (active) | Potency [8]: inactive | Potency [18]: inactive | outcome [9]: inactive | Potency [10]: inactive | Potency [11]: inactive | Potency [12]: inactive | Potency [13]: inactive

COc1cccc2c1C(=O)c1c(O)c3c(c(O)c1C2=O)C[C@@](O)(C(=O)CO)CC3OC1CC(N2CCOC(OC)C2)C(O)C(C)O1 (stereo partly drawn)
Potency [1]: 0.168 µM (active) | Potency [2]: 13300 nM (active) | Potency [3]: inactive | Potency [14]: inactive | Potency [4]: inactive | outcome [5]: inactive | Potency [15]: 10.6 µM (active) | Potency [19]: 266 nM (active) | Potency [8]: inactive | Potency [18]: inactive | Potency [12]: 0.168 µM (active)

c1ccc(Nc2ccc3ccccc3c2)cc1
Potency [1]: 54.2 µM (active) and 48.6 µM (active) | Potency [2]: inactive | Potency [3]: 68.2 µM (active) | Potency [4]: 8.63 µM (active) | outcome [5]: inactive | Potency [6]: inactive | Potency [15]: inactive | Potency [16]: inactive | Potency [17]: 17.2 µM (active) | Potency [7]: inactive | Potency [8]: inactive | Potency [18]: inactive | outcome [9]: inactive | Potency [10]: inactive | Potency [11]: inactive | Potency [12]: inactive | Potency [13]: inactive

CC(C)(COCC1CO1)COCC1CO1 (stereo not drawn)
Potency [1]: inactive | Potency [2]: inactive | Potency [14]: inactive | Potency [4]: inactive | outcome [5]: inactive | Potency [6]: inactive | Potency [15]: inactive | Potency [16]: inactive | Potency [17]: inactive | Potency [19]: inactive | Potency [7]: inactive | Potency [8]: inactive | Potency [18]: inactive | Potency [10]: inactive | Potency [11]: inactive | Potency [12]: inactive | Potency [13]: inactive

Clc1ccc(COC(Cn2ccnc2)c2ccc(Cl)cc2Cl)cc1 (stereo not drawn)
Potency [1]: 13.3 µM (active) | Potency [2]: 50.8 µM (active) and 60.9 µM (active) and inactive | Potency [3]: 57 µM (active) and 30.5 µM (active) and 11.9 µM (active) | outcome [5]: inactive | Potency [6]: 57 µM (active) and 68.3 µM (active) | Potency [15]: 50.8 µM (active) and 68.3 µM (active) and inactive | Potency [16]: inactive | Potency [17]: 5.31 µM (active) | Potency [19]: 18 µM (active) and 27.2 µM (active) and 6.68 µM (active) | Potency [7]: 45.3 µM (active) and 15.3 µM (active) and 5.96 µM (active) | Potency [8]: inactive | Potency [18]: 40.7 µM (active) | outcome [9]: inactive | Potency [12]: 45.3 µM (active) and 48.4 µM (active) and 26.6 µM (active) | Potency [13]: inactive

Cn1[nH]nnc1=S
Potency [1]: inactive | Potency [2]: inactive | Potency [3]: inactive | Potency [14]: inactive | Potency [4]: inactive | outcome [5]: inactive | Potency [6]: inactive | Potency [15]: inactive | Potency [16]: inactive | Potency [18]: inactive | Potency [10]: inactive | Potency [11]: inactive | Potency [12]: inactive | Potency [13]: inactive

BrCC(Br)c1ccccc1 (stereo not drawn)
Potency [1]: inactive | Potency [2]: inactive | Potency [3]: inactive | Potency [14]: inactive | Potency [4]: inactive | Potency [15]: inactive | Potency [16]: inactive | Potency [17]: inactive | Potency [19]: inactive | Potency [7]: inactive | Potency [8]: inactive | Potency [18]: inactive | outcome [9]: inactive | Potency [12]: inactive | Potency [13]: inactive

Reference: PubChem BioAssay (Tox21)
